Screens from PubChem.
In the library only some 2% were active in any assay of this set; here they are far more common.
TDP-43 yeast inh: TDP-43 toxicity inhibition in yeast | TDP-43 expressing yeast growth rescue, BacTiter-Glo, 24 h | Potency, µM (doses to about 46.1 µM), inactives show at the highest dose growth rescue (activation), usual class: activators | 1.8% of 410,000 active | AID 652104; further: % of control where 0% means no effect; nearly all actives have a fitted effect of over 50% in size
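Galactose-induced TDP-43 yeast, OD600=0.02, compound pinned; 24 hr, 30 deg C; BacTiter-Glo luminescence for growth. Inhibitors of TDP-43 toxicity read as activators.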
MBNL1 CUG block: MBNL1-poly(CUG) RNA binding inhibition; TR-FRET MBNL1-His/biotin-(CUG)12 binding, 665/545 ratio; Potency, µM (series often up to 57.5 µM), for the others: top-dose activity change, negative = inhibition, actives largely listed as inhibitors; 0.036% of 280,000 active; AID 2675; active means well fitted inhibition curve with a large enough effect in the signal ratio, with a control signal flat, not every such curve was filed as active; inconclusive means small, poorly fitted or top-dose-only effect, or effect the other way, or a change in a side signal; inactive means no such curve, though single readings can be large or run the other way; the % refers to the signal ratio; further: on the % scale 0 is the no-effect control and ±100 the full control effect
Target sequence (Q9NR56 whole entry, looked up): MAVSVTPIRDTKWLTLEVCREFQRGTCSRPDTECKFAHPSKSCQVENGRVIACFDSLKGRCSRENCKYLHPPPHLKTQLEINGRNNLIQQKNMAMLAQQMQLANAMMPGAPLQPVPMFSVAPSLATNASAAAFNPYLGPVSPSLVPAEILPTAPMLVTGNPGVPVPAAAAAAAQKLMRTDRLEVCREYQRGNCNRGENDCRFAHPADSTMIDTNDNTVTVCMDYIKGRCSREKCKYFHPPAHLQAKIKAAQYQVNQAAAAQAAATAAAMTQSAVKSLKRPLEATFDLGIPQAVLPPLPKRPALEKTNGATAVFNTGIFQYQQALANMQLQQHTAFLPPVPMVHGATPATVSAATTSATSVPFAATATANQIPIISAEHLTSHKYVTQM
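Compounds (final 92 nM to 58 uM) are added to His-tagged MBNL1 and biotin-(CUG)12, then terbium anti-His antibody and streptavidin-XL665 (5 nM final). After 60 min at room temperature, the 665/545 nm ratio is read.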
FUS suppressor: suppressors of FUS proteinopathy in yeast | S. cerevisiae FUS-expressing, growth rescue, OD600, 24 h | Potency, µM (top dose mostly 76.6 µM), hits mostly activators | 0.24% of 390,000 active | AID 1347120;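 further: plate controls were DMSO vehicle for no effect and reference control for full effect; nearly all actives have a fitted effect of over 55% in size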
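FUS-expressing yeast, raffinose-pregrown, induced in 2% galactose minimal medium at OD 0.005; compounds in a dilution series, 24hr at 30C. Growth restoration read as absorbance at 600 nm. CP55940 positive control, DMSO negative.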
Abeta rescue: A-beta toxicity reversal in yeast | yeast expressing A-beta42, growth rescue, OD600, 48 h; response scale: 0% DMSO, 100% iron-clioquinol control | Potency, µM (top dose mostly 46.1 µM), most hits filed as activators | AID 1347071 | 0.063% of 410,000 active; further: nearly all actives have a fitted effect of over 55% in size
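Yeast A-beta toxicity model in growth medium with pinned compounds, 48 h at 30 C; growth read as absorbance at 600 nm. Normalized to FeCl3/clioquinol equimolar mix (positive) and DMSO (negative).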
GRP78 ERSR act: induces the endoplasmic reticulum stress response in human glioma cells | U87-MG GRP78 promoter luciferase reporter, 16 h | Potency, µM, for the others: at the top dose activation, hits mostly activators | 0.02% of 420,000 active | AID 602332; further: series mostly up to about 76 µM; % of control where 0% means no effect; nearly all actives have a fitted effect of over 35% in size
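Stably transfected U87-MG human glioma cells carrying a GRP78-based luminescent sensor were seeded at 1000 cells/well, pin-dosed with compounds and incubated 16 h. Luciferase reagent was then added, and end-point luminescence was read after 10 min at room temperature.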
aSyn rescue: inhibitors of alpha-synuclein toxicity in yeast. 0.14% of 370,000 active. Potency, µM (titrated, usually from 46.1 µM), inactives show at the top dose growth rescue (activation), actives largely listed as activators. Yeast expressing alpha-synuclein, growth rescue, BacTiter-Glo, 24 h; further: % of control where 0% means no effect; nearly all actives have a fitted effect of over 65% in size
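Rescue of yeast growth: cells expressing toxic alpha-synuclein, induced in galactose at OD600 0.02, incubated with compound 24 h at 30 C. ATP luminescence quantified growth; inhibitors of toxicity appear as activators.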
The depositor's hits bear a star; ! = not active in a repeat; [ ] = another dose, or the depositor's remark. Unless noted, the call rests on the fitted dose curve; in most records, active means well fitted curve in the direction sought with a large enough effect; inconclusive means small, poorly fitted or top-dose-only effect, or another doubt; inactive means no such curve, though single readings can be large; an effect the other way counts as inactive or inconclusive. Potency means the concentration at half of the fitted maximal effect.

Results for O=C1C=C(NC2=CC3OC(c4ccccc4)OCC3OC2=O)CCC1 (configuration not stated) ?
TDP-43 yeast inh: 13µM*; MBNL1 CUG block: 14%; Abeta rescue: inactive; GRP78 ERSR act: -6%; aSyn rescue: 18µM*

How did Cc1ccc(C2C(C(=O)c3cc4ccccc4o3)=C(O)C(=O)N2CCN2CCOCC2)cc1 (configuration not stated) do in these assays?
TDP-43 yeast inh: 5%; MBNL1 CUG block: 127%; FUS suppressor: inactive; GRP78 ERSR act: 0%; aSyn rescue: 4%

Results for CS(=O)(=O)N1CCC[C@]2(CC[C@H](CCC#N)O2)C1 ?
FUS suppressor: inactive

What do the screens show for `COc1ccc([C@H]2CC(=O)C=C(c3cc(Cl)ccc3OC)C2)cc1`?
TDP-43 yeast inh: inconclusive; FUS suppressor: inconclusive; Abeta rescue: inactive; GRP78 ERSR act: -3%; aSyn rescue: 13%

What do the screens show for `CC(C)(C)C(=O)OC12CCCN(C1)/C(=C/c1ccc(C#N)cc1)C2` (configuration not stated)?
FUS suppressor: inactive

Results for Cc1ccccc1CN1CCc2c(OCC(=O)N3CCCc4ccccc43)cccc2C1=O ?
TDP-43 yeast inh: 13µM*; FUS suppressor: inactive; Abeta rescue: inactive; GRP78 ERSR act: -2%; aSyn rescue: 11%

What do the screens show for `CCOc1ccc(CNC(=O)c2cc3cc(S(=O)(=O)N4CCCCC4)ccc3n2C)cc1`?
TDP-43 yeast inh: 18%; FUS suppressor: inconclusive; Abeta rescue: inactive; GRP78 ERSR act: -4%

What do the screens show for `Cc1ccc(-n2ncc3c(NC4CCCCCC4)ncnc32)cc1`?
TDP-43 yeast inh: inconclusive; FUS suppressor: inactive; Abeta rescue: inactive; GRP78 ERSR act: 0%

What do the screens show for `O=C(CCS(=O)(=O)c1ccccc1)Nc1cc(Cl)ccc1F`?
FUS suppressor: inactive

What do the screens show for `CC(C)c1ccc(C2=CC(c3cccc(Cl)c3)n3ncnc3N2)cc1` (configuration not stated)?
TDP-43 yeast inh: 13µM*; FUS suppressor: inactive; Abeta rescue: inactive; GRP78 ERSR act: 0%

What do the screens show for `O=C(Nc1ccc(C(F)(F)F)cc1)C1CCN(c2cnccn2)CC1`?
TDP-43 yeast inh: 16µM*!; MBNL1 CUG block: -5%; FUS suppressor: inactive; Abeta rescue: inactive; GRP78 ERSR act: -4%; aSyn rescue: -8%

What do the screens show for `COc1ccc(S(=O)(=O)N2CCCC2)cc1NC(=O)c1ccccc1F`?
TDP-43 yeast inh: 5%; MBNL1 CUG block: -5%; FUS suppressor: inactive; Abeta rescue: inactive; GRP78 ERSR act: -1%; aSyn rescue: 0%

What do the screens show for `C=CCOc1ccc(C=CC(=O)c2c(O)c(OC)c(OC)c(OC)c2OC)cc1`?
TDP-43 yeast inh: 22µM*; Abeta rescue: inactive; GRP78 ERSR act: 17%; aSyn rescue: 13%

How did CCCCc1nn2c(C)c(-c3ccc(OCC)cc3)nc2s1 do in these assays?
TDP-43 yeast inh: 22µM*; FUS suppressor: inactive; Abeta rescue: inactive; GRP78 ERSR act: -1%

What do the screens show for `O=C(Nc1ccccc1)N1CCN(c2nc3ccccc3s2)CC1`?
TDP-43 yeast inh: 22µM*; MBNL1 CUG block: 4%; FUS suppressor: inactive; Abeta rescue: inactive; GRP78 ERSR act: 0%; aSyn rescue: 6%

Results for Nc1ccccc1SC(CC(=O)c1ccccc1)c1cccc([N+](=O)[O-])c1 (configuration not stated) ?
TDP-43 yeast inh: 25µM*; FUS suppressor: inactive; Abeta rescue: inactive; GRP78 ERSR act: -11%; aSyn rescue: 19%

How did Cc1ccc(CNC(=O)c2ccc(N3CCC4(CC3)CC(c3cccc(Br)c3)=NO4)c(N)c2)cc1 do in these assays?
TDP-43 yeast inh: 4%; FUS suppressor: 18µM*; Abeta rescue: inactive; GRP78 ERSR act: -2%; aSyn rescue: 4%

Results for COc1ccc(CC(=O)NNC(=O)CCC(=O)Nc2cc(C)ccc2C)cc1 ?
TDP-43 yeast inh: -1%[9.22 µM]; MBNL1 CUG block: 1%; FUS suppressor: inactive; Abeta rescue: inactive; GRP78 ERSR act: -1%; aSyn rescue: -6%

What do the screens show for `O=C(COc1ccccc1C(=O)Nc1ccccc1)Nc1ccccc1Br`?
GRP78 ERSR act: -2%; aSyn rescue: -2%

Results for Cc1cc(C)c2c(-n3cccc3)nn(CC#N)c2n1 ?
TDP-43 yeast inh: 13µM*; MBNL1 CUG block: 4%; FUS suppressor: inactive; Abeta rescue: inactive; GRP78 ERSR act: -5%; aSyn rescue: 16%

Results for COC(=O)[C@@H]1C[C@@H](NC(=O)c2ccc(C(F)(F)F)cc2)CN1Cc1cccc(O)c1 ?
GRP78 ERSR act: 4%

Results for CC1(C(=O)NCc2ccc(Cl)cc2)CCN1C(=O)Cc1cccc2ccccc12 (configuration not stated) ?
TDP-43 yeast inh: 35µM*; FUS suppressor: inactive; Abeta rescue: inactive; GRP78 ERSR act: -1%; aSyn rescue: inconclusive

What do the screens show for `O=C(NCCc1csc(-c2ccccc2)n1)c1ccc(Br)o1`?
TDP-43 yeast inh: 22µM*; MBNL1 CUG block: 1%; FUS suppressor: inactive; Abeta rescue: inactive; GRP78 ERSR act: -2%; aSyn rescue: 6%

Results for CC(=O)Oc1ccc(/C=C2/CCc3ccccc3C2=O)cc1 ?
TDP-43 yeast inh: 11µM*; FUS suppressor: inactive; Abeta rescue: inactive; GRP78 ERSR act: -14%; aSyn rescue: -30%

What do the screens show for `N#Cc1nc(-c2cccs2)oc1NCc1ccc2c(c1)OCO2`?
TDP-43 yeast inh: 28µM*; MBNL1 CUG block: 29%; FUS suppressor: inactive; Abeta rescue: inactive; GRP78 ERSR act: 7%; aSyn rescue: 1%

Results for Nc1nc(SCc2ccccc2)sc1C(=O)N1CCCCC1 ?
TDP-43 yeast inh: 13µM*; FUS suppressor: inactive; Abeta rescue: inactive; GRP78 ERSR act: 2%; aSyn rescue: 16%

How did Cc1ccc(CNc2cc(C)nc3nc(-c4cccc(C)c4)nn23)cc1 do in these assays?
TDP-43 yeast inh: 20µM*; FUS suppressor: inactive; Abeta rescue: inactive; GRP78 ERSR act: -2%; aSyn rescue: -4%
